The campaign covered roughly 69,000 compounds. About 8,600 (12%) showed an effect of 50% or more. The entries come from a sample that favours strong results as a whole.

In the assay the test system is Plasmodium berghei. Description: Screen against P. berghei liver stage (PbLuc), transformed with Luciferase, at 10uM. It counts as functional, HepG2. As to conditions: tested at 10 uM.
In the case of `COc1ccc2c(c1)NC(C1CCN(C(=O)C(C)C)CC1)NS2(=O)=O` (stereo unspecified), the INHIBITION turned out to be -12.3%.
For the molecule `CS(=O)(=O)CCCN1CCN(C(C#N)c2ccccc2)CC1` (stereo unspecified), the INHIBITION came out at 21.2%.
Take `O=C(c1csc(-c2nnc[nH]2)n1)N1CCCCC1Cn1cccn1` (stereo unspecified): the INHIBITION amounted to 18.2%.
As for `CCCN(CC)C(=O)c1cc2c(c3ccccc3n2C)n1C(=O)N(C)C`, the INHIBITION is recorded as 11.9%.
Consider `CCC[C@H]1CN(Cc2cc(C#N)n(C)c2C)C[C@@H]1NS(=O)(=O)CC`, for which the INHIBITION is listed as 61.8%.
On to `COCc1cccc(CNCc2c(C(C)C)nn(C)c2N(C)C)c1`, for which the INHIBITION is on record as 50.8%.
On to `COc1cc(C2CC(=O)NCc3nc4sccn4c32)cc(OC)c1O` (stereo unspecified), for which the INHIBITION was determined as 39.3%.
As for `COc1c(CNCC(=O)N2CCN(C)CC2)c(C(C)C)nn1C`, the figure is 42.1%.
Turning to `C[S+]([O-])CCNC(=O)N1CCSC2(CCCCC2)C1` (stereo unspecified), the INHIBITION turned out to be 25.4%.
Turning to `Cn1cc(CN2CC[C@]3(C[C@H](OCc4ccccn4)CO3)C2)cn1`, the INHIBITION is recorded as 69.6%.
As for `Cc1ncc(CN2CCOCC2)c2cc(C(=O)c3ccc(Br)cc3)oc12`, the figure is -21.8%; as for `CN(Cc1nnc(C2CC2)n1C)S(=O)(=O)c1ccc(F)c(C#N)c1`, -6.46%.
For `Cc1csc2ncc(-c3ccnc(N4CCCN(C)CC4)n3)c(=O)n12`, the INHIBITION was 26.3%.
As for `CC(C)CN1CCC2(CCN(Cc3ccc(F)cc3)CC2)C1=O`, the INHIBITION was -15.9%.
For `COc1cccc(CNC(=O)c2nc3c(o2)CN(S(C)(=O)=O)C3)c1`, the INHIBITION came out at 52.6%.
For `CCC[C@H]1CN(c2nc(CO)cs2)C[C@@H]1NC(=O)C1CCC1`, the INHIBITION worked out at 48.2%.
On to `O=C(Nc1cc(F)ccc1OCC1CCCO1)c1ccccn1` (stereo unspecified), for which the INHIBITION came to -25.9%.
On to `O=C(c1ccc(Cn2cnnn2)cc1)N1CC[C@H](CO)[C@H](O)C1`, for which the INHIBITION is on record as 22.5%.
`CCc1ncc2c(n1)CN(Cc1nnc(C(C)C)o1)CC2`: the INHIBITION is recorded as 30.3%.
For the molecule `COCC(C)(NC(=O)c1cc(Cl)c(-n2cccc2)cc1OC)C(N)=O` (stereo unspecified), the INHIBITION is -35%.
Then `CC(C)CNC(=O)C1(Cc2ccccc2-c2cccs2)CCNC1` (stereo unspecified), with 14.7%.
In the case of `Cn1nnnc1SC1CCCN(c2cccc(F)c2)C1=O` (stereo unspecified), the INHIBITION is recorded as -12.4%.
As for `Cc1cc2cc(NC(=O)Cn3ncc(N4CCCC4)cc3=O)ccc2o1`, the figure is 30.3%; as for `CN1CCN(C(=O)NCCc2ccc(F)cc2)[C@H]2CS(=O)(=O)C[C@H]21`, 52.2%.
For `O=C(NC1CC1)C1CCCN(c2cc(-n3cncn3)ncn2)C1` (stereo unspecified), the INHIBITION is recorded as 40.4%.
For `c1cnc(C2CCCN(Cc3ccsc3)C2)cn1` (stereo unspecified), the INHIBITION turned out to be 25.4%.
Consider `COCCN(Cc1cnn(C)c1)c1nc2c(s1)c(C)nn2C`, for which the INHIBITION was found to be 45.2%.
With `COc1cccc(OCCc2cncc(C(N)=O)c2)c1`, the INHIBITION stood at 15.9%.
Regarding `O=C1NC(c2ccccc2)=N[C@@]12CC[C@@H]1CN(CC3CC3)C[C@@H]12`, the INHIBITION stood at 44.2%.
On to `CC(=O)N(Cc1c(F)cccc1F)C1CCCC1`, for which the INHIBITION came out at 58.3%.
In the case of `CCOc1ccc(C(=O)NC2CCN(c3ncccn3)CC2)cc1C`, the INHIBITION is listed as 34.2%.
On to `COc1ccc(CN2CCn3cc(CN4CCN(C)CC4)nc3C2)cc1`, for which the INHIBITION was 40.4%.
Turning to `CCOc1cncc(N2CCOCC2)n1`, the INHIBITION stood at 35.4%.
Regarding `COCCN(C)c1ccc(NCc2cscn2)nc1`, the INHIBITION came to 75.1%.
On to `Cc1ncsc1CN1C[C@@H]2COC[C@]2(CNC(=O)c2ccccc2)C1`, for which the INHIBITION is -49.6%.
With `Cc1noc(C)c1CN1CCc2ncnc(-c3ccoc3)c2CC1`, the INHIBITION is recorded as 68.4%.
With `Cc1nc2c(c(NCCN3CCOCC3)n1)CCN(C)C2`, the INHIBITION was determined as 7.55%.
As to `CN(C)C(=O)CN1CCOCC2(C1)CN(c1ncccn1)CCO2` (stereo unspecified), the INHIBITION worked out at 11.6%.
Then `CCc1ccc2nc(NCCOCCO)cc(C)c2c1`, with -46.7%; and `CCC(Nc1nccc(C2CCCC2)n1)c1ncccc1C` (stereo unspecified), with -24.8%.
For `Cc1nc(N2CCCCC2)ncc1-c1cc(=O)[nH]c(N2CCCC2)n1`, the INHIBITION turned out to be 68.1%.
Then `Cc1noc(C)c1CN1CCN(Cc2nc(C3CC3)no2)CC1`, with 72.2%.
Regarding `CN(C)C(=O)[C@H]1C[C@H]2CN(S(=O)(=O)Cc3ccccc3)C[C@@H]1O2`, the INHIBITION was 19.9%.
For the molecule `CCOc1ccc(S(=O)(=O)C(C)C(=O)Nc2cc(C)no2)cc1` (stereo unspecified), the INHIBITION is reported as -11.9%.
Consider `Cc1ccccc1CN(C)C(=O)CCc1nc(-c2nnc[nH]2)no1`, for which the INHIBITION came to 13.7%.
As for `O=C(NCC1CCCCO1)c1cc(Cn2cnc3ccccc32)[nH]n1` (stereo unspecified), the INHIBITION stood at 31.4%.
Take `Cc1nn(C)c2c(N3CCN(C(=O)C4CC4)CC3)ncnc12`: the INHIBITION stood at 44.1%.
Then `CCCn1cc(C(=O)N2CCCC(Cc3nccs3)C2)cn1` (stereo unspecified), with 17.4%.
As for `O=C(CN1CCOC(Cn2cccn2)C1)Nc1nncs1` (stereo unspecified), the INHIBITION is on record as 41.2%.
Turning to `c1ccc(-n2cc(CNC3CCc4ncnn4C3)cn2)cc1` (stereo unspecified), the INHIBITION is 11.6%.
With `CS(=O)(=O)N1CCN(c2ccc3ccc(C(=O)NC4CC4)cn23)CC1`, the INHIBITION is given as 22.3%.
Turning to `CC(C)c1nc2n(n1)CC(NCc1ncc(C(C)(C)C)o1)CC2` (stereo unspecified), the INHIBITION is listed as -33.9%.
For the molecule `C=C(C)COc1ccccc1C(=O)N1CCC(C(=O)NCC)C1` (stereo unspecified), the INHIBITION is reported as 48.5%.
With `O=C(NCc1ccco1)[C@H]1CC[C@@H]2[C@@H](CCN2C2CCC2)O1`, the INHIBITION is on record as 27.6%.
As to `Cc1csc(C(C)(C)NCCOc2ccc(CC#N)cc2)n1`, the INHIBITION was 58.1%.
With `COC(=O)c1ccc2c(-c3ccnc(NCCO)n3)c[nH]c2c1`, the INHIBITION is given as 10%.
As to `O=C(NCCNC1CCN(c2nccs2)CC1)c1cccs1`, the INHIBITION is given as 55.1%.
As for `CN(CCc1cn[nH]c1)C(=O)C(c1ccc(F)cc1)N(C)C` (stereo unspecified), the INHIBITION is on record as 43.7%.
In the case of `COc1ccc(C(C)N2CCC(C(=O)N(C)C)CC2)cc1Cl` (stereo unspecified), the INHIBITION worked out at 24.8%.
As for `Cc1nn(C)c2c(=O)n(Cc3ccc(Cl)cc3)nnc12`, the INHIBITION is 48.25%.
As to `CC(Sc1nnnn1C1CCOCC1)C(F)(F)F` (stereo unspecified), the INHIBITION is on record as 52.8%.
For `Cn1ncc2c1CN(Cc1ccccc1F)CC2COCC1CC1` (stereo unspecified), the INHIBITION is 49.3%.
On to `OCC1CCCN1c1cc(NCc2cccs2)ncn1` (stereo unspecified), for which the INHIBITION is on record as 31.3%.
Consider `COc1ccc(CN2CC[C@H]3CO[C@H](CNC(=O)N(C)C)[C@H]3C2)cc1`, for which the INHIBITION turned out to be 12.7%.
Take `CC(SCC(=O)N(C)CC(=O)NC1CC1)c1cc(F)ccc1F` (stereo unspecified): the INHIBITION amounted to 49.3%.
As for `CCOc1ncccc1C(=O)NC1CCCN(c2ncccn2)C1` (stereo unspecified), the figure is -39.7%.

The record behind these values is ChEMBL document CHEMBL4513216, “Probing the Open Global Health Chemical Diversity Library for Multistage-Active Starting Points for Next-Generation Antimalarials” (ACS Infect Dis, 2020).
